The values that follow come from ChEMBL document CHEMBL4513216, “Probing the Open Global Health Chemical Diversity Library for Multistage-Active Starting Points for Next-Generation Antimalarials” (ACS Infect Dis, 2020).

Each structure is given as a SMILES string. Hit rate of the full screen: of about 69,000 compounds, about 8,600 (12%) showed an effect of 50% or more. The entries come from a sample that favours strong results as a whole.

The test system of this assay is Plasmodium berghei. Nature of the assay: Screen against P. berghei liver stage (PbLuc), transformed with Luciferase, at 10uM. Type of assay: functional, HepG2. The settings on record: tested at 10 uM.
As to `Cn1ccnc1C(=O)N1C[C@@H]2CCN(c3cnccn3)C[C@@H]2C1`, the INHIBITION is given as 31.2%. In the case of `CC1CN(C)c2ccccc2N(C(=O)c2c[nH]c(C(C)C)n2)C1` (stereo not given), the INHIBITION is recorded as 29.6%.

Turning to `O=S(=O)(C1CC1)N1CCC2(CC1)CN(Cc1nccs1)CCO2`, the INHIBITION is 23.3%.

Regarding `Cc1cc(C)n(Cc2cc(C(=O)N3CCCCC3c3nccs3)n[nH]2)n1` (stereo not given), the INHIBITION is 7.83%. Next, `CCOc1cc(CNC(=O)CNC(=O)CC2CCCCC2)ccn1`: 6.23%; `CS(=O)(=O)NCC1CCCCN1C(=O)Nc1cccnc1N1CCCC1` (stereo not given): 34.7%. Next, `O=S(=O)(c1cccnc1)N1C[C@H]2CCC[C@@]2(COc2ccccn2)C1`: 38.5%; `CCN(CC1CCOC1)C(=O)c1cc(F)ccc1N1CCN(C)CC1` (stereo not given): 7.27%. With `Cc1[nH]ncc1C(=O)N1CCCC(c2cc(C(F)(F)F)[nH]n2)C1` (stereo not given), the INHIBITION is reported as 24%. Take `COc1ccc(C2CCCN2Cc2nc3c(cnn3C)c(=O)[nH]2)cc1` (stereo not given): the INHIBITION is on record as -5.25%. Next, `Cc1cc(C(=O)NC2CCc3c(ccc(=O)n3CC3CC3)C2)no1` (stereo not given): 36.5%; `COc1ccc(C)cc1C(C)NCc1cnnn1C` (stereo not given): 0.818%. Next, `CCOc1ccc(CN2CCN(CCOC)[C@@H]3CS(=O)(=O)C[C@@H]32)cc1`: 45.8%; `CSc1ccc(CNC2CCN(CCc3ccncc3)CC2)cc1`: 16.1%. Next, `O=C(NC1CCCCC1)N1CCn2c(nnc2C2CCCN2)C1` (stereo not given): 44.1%.

Consider `Cc1ncc(CN2CC[C@@](C)(O)[C@H](Oc3cccc(F)c3)C2)cn1`, for which the INHIBITION is reported as 56%. Next, `c1cncc(OC[C@@]23CCC[C@@H]2CN(CC2CCOCC2)C3)c1`: 47.4%.

In the case of `CC(=O)N1CCC(c2[nH]ncc2S(C)(=O)=O)CC1`, the INHIBITION turned out to be 4.41%. `CS(=O)(=O)c1ccc(NCCC2CCCO2)c(S(C)(=O)=O)c1` (stereo not given): the INHIBITION is 15.2%. For the compound `CC(=O)NCC1CCN(C(=O)c2c[nH]c3cc(Cl)ccc23)CC1`, the INHIBITION is given as 35.3%. Next, `CC(O)(CCc1ccccc1)CNC(=O)c1ccsc1` (stereo not given): 50.2%.

Regarding `Cc1nnc(CN2CCN(CC(O)c3ccccc3)CC2)o1` (stereo not given), the INHIBITION was 4.71%. Next, `COc1ccc(C(=O)Nc2cnn(CCN3CCOCC3)c2)c(O)c1`: 29.5%; `Cc1sc2nc(C(F)(F)F)nc(N3CCN(S(C)(=O)=O)CC3)c2c1C`: 55%. Next, `Cc1ccc(CNC(=O)c2nc3c(n2C)CCN(c2ncccn2)C3)o1`: 48.4%.

`N#CCCNC(=O)CN1CC(n2cccn2)C1`: the INHIBITION is 53%. As for `COCCCNS(=O)(=O)c1ccc2c(c1)NC(=O)C(C)O2` (stereo not given), the INHIBITION worked out at -35.5%.

On to `O=C(NCc1ccc(F)cc1)NCC(O)(c1ccco1)C1CC1` (stereo not given), for which the INHIBITION stood at 66.9%.

Regarding `CC(C)c1ccc(OCCNC(=O)c2ccoc2)cc1`, the INHIBITION came out at 87.1%. Next, `COCC(=O)N1CCC(c2cncc(-c3cccc(F)c3)n2)CC1`: 8.72%. As to `Cc1cc(-c2cnc(N3CCC(O)CC3)nc2-c2cccnc2C)on1`, the INHIBITION is on record as 11.1%.

In the case of `CN(CCc1noc(C2CC2)n1)C(=O)CCc1cc2n(n1)CCCNC2`, the INHIBITION is 46.6%. Regarding `Cc1occc1C(=O)Nc1cccc(C(=O)OCC2CCCN2)c1` (stereo not given), the INHIBITION turned out to be -24.7%.

Take `C[C@H](NS(C)(=O)=O)C(=O)NCc1cc(-c2ccco2)n[nH]1`: the INHIBITION is recorded as 2.6%. Turning to `CN(C)C(=O)CCC1CCCN(Cc2ccc(-c3cccnc3)cc2)C1` (stereo not given), the INHIBITION is reported as 29.8%. Next, `c1ccc(NCc2cn3c(n2)CN(Cc2ccoc2)CC3)nc1`: -13.7%; `Cc1cc(CNc2cc(-c3ccoc3C)nn2CCO)c(C)o1`: 43.7%.

On to `CC(C)Cc1noc(CN2CCOCC2)n1`, for which the INHIBITION was 1.48%. On to `CNC(=O)[C@@H]1[C@@H](OC(=O)Nc2ccccc2)C(=O)N(C)C12CCNCC2`, for which the INHIBITION is listed as 35.8%. Next, `Cn1cc(-c2nc(CN3CCN(c4nccs4)CC3)cs2)cn1`: 42.7%. In the case of `COc1ccc(CNCC(C)Oc2ccccn2)cc1Cl` (stereo not given), the INHIBITION is given as 17%.

Turning to `CN(Cc1cnn(C)c1)CC(O)c1ccc2c(c1)OCCCO2` (stereo not given), the INHIBITION is given as 18.8%. Next, `Cc1noc(C)c1CN1CCO[C@H]2CN(Cc3ccc(F)cc3)C[C@H]21`: 49.2%; `O=C1CCN(C(=O)NCCCc2ccc(Cl)cc2Cl)CCN1`: -12.1%. For `CCOCc1cnc2n1CCN(C(=O)Cc1ccccn1)C2C` (stereo not given), the INHIBITION is listed as 37.8%. As for `Cc1ccc(S(=O)(=O)N2C[C@H]3C[C@H](NC(=O)c4cc[nH]n4)[C@H]3C2)cc1`, the INHIBITION is 64.1%. For the compound `CC/C=C(/C)C(=O)N1CCN(C2=NCC(C)S2)CC1` (stereo not given), the INHIBITION is on record as 30.3%.

`CCOc1cc(C)nc(N2CCN(C(=O)c3cn[nH]c3CC)CC2)n1`: the INHIBITION worked out at 44.1%. Next, `CC(NC(=O)NCCn1ccnc1)c1ccc2c(c1)CCC(=O)N2` (stereo not given): -15.5%; `Cn1c(C2CC2)nc2c1CCN(CC(=O)NC1CCCCNC1=O)C2` (stereo not given): 52%.

Consider `OCCn1cc(CN2CCN(CCOc3ccccc3)CC2)cn1`, for which the INHIBITION is reported as 37.5%. Next, `Cc1cc(N(C)C)nc(C2(C)CCCN2C(=O)c2cnccn2)n1` (stereo not given): 16.5%. Next, `CC(=O)N1CCC2(C1)CN(C(=O)C1CCOC1)C2` (stereo not given): 9.97%; `Cc1noc([C@]23COC[C@H]2CN(C(=O)N2CCCC2)C3)n1`: 15.8%; `Cc1ccsc1C(=O)N1CCc2ncnc(NC(C)C)c2CC1`: 19.4%.

For the compound `COCCCN1Cc2cccc(NC(=O)c3cc(F)ccc3F)c2C1`, the INHIBITION was 32.9%. Next, `Cc1nc(Nc2ccccn2)cc(C2CCCN2Cc2ncc[nH]2)n1` (stereo not given): 50.1%; `CN1CCN(Cc2cnc3n2CCN(C(=O)c2ccoc2)C3)CC1`: 59%.

On to `c1cncc(OC[C@]23COC[C@H]2CN(C2CCC2)C3)c1`, for which the INHIBITION came to 20.6%. Next, `COc1cc(-c2nc(N)n[nH]2)cc(OC)c1OC`: 20.4%; `CN(C)CCN1CC(C(=O)N(C)Cc2cc3cc(F)ccc3[nH]2)CC1=O` (stereo not given): 52.2%; `Cc1ccc(CN2Cc3nnn(C)c3C(COCc3ccccc3)C2)o1` (stereo not given): 28.4%. Next, `CC(=O)Nc1ccc(CNc2cccc(CS(C)(=O)=O)c2)cc1`: 34.6%.

As for `COc1cccc(OCC2CCCN(C(=O)CCn3ccnc3)C2)c1` (stereo not given), the INHIBITION is reported as 82.2%. On to `COCCN1CCC(Cc2cnc(-c3ccccc3C(=O)O)cn2)CC1`, for which the INHIBITION was 53%. Next, `Cc1ccc(NC2CCN(C(=O)CCc3nccs3)CC2)nn1`: -48.4%; `CNC(=O)[C@@H]1C[C@@H]2CCN(Cc3ccoc3)C[C@H]2O1`: 30.3%; `CC(C)c1ccc(NC(=O)Cn2cc(I)cn2)cc1`: 82.2%.

As to `Cc1cnc(C(=O)N2C[C@H]3CN(Cc4cccc(F)c4)C(=O)[C@H]3C2)cn1`, the INHIBITION was -9.71%. Next, `CN(C)c1ncc2c(n1)N(C)CCN(CC1CC1)C2=O`: 21.9%. Next, `Cn1cc(C(=O)NCc2cn3c(n2)CN(CC2CCCC2)CC3)cn1`: -2.17%; `Cc1ccc(C)c2c(O)cc(CN3CCC(=O)NCC3C)nc12` (stereo not given): 3.69%; `CN1CC[C@H](c2nnc(-c3cncn3C)o2)C1`: 61.5%. As to `NCC(=O)N1CCC2(CC1)CN(C(=O)Cc1ccc(Cl)cc1)CCO2`, the INHIBITION was found to be -26.3%. `CC(NCC(N)=O)c1c(F)cccc1Cl` (stereo not given): the INHIBITION is 67.1%. Next, `Cc1noc(C)c1CN1CCN(Cc2ccncc2)c2ncccc2C1`: 29%. With `COCCc1noc(CN2CCCC2c2noc(C(C)C)n2)n1` (stereo not given), the INHIBITION is 21.8%. Next, `Cc1ccc(C(=O)NC2CC2)c(-n2cnnn2)c1C`: 28.6%; `Cc1cccc(CN2CCc3ncnc(C)c3CC2)n1`: 6.8%.

As for `COc1cccc(CN2CCC3(CCN(c4ncc(C)cn4)CC3)C2)c1`, the INHIBITION is 31.9%. For the compound `CS(=O)(=O)c1cnc(N2CCCC2)nc1C1CCN(C(=O)C2CC2)CC1`, the INHIBITION was -15.7%.

Consider `COc1ccc(CNC(=O)c2nc3c(s2)CCN(C(C)=O)CC3)cc1`, for which the INHIBITION is on record as 34.6%.

On to `CCc1ccc(C2CC(=O)Nc3cc(OC)c(NS(C)(=O)=O)cc32)o1` (stereo not given), for which the INHIBITION stood at 61.5%. Next, `CN(C)CCN1CCOCC2(C1)CN(Cc1nccs1)CCO2` (stereo not given): 14.1%; `Cc1nn(C)cc1-c1nn2c(C(F)(F)F)nnc2s1`: -15.2%; `Cc1ccc2c(c1)C(=O)NCC1(CCN(C(=O)c3sccc3C)CC1)O2`: 41.2%. Next, `Cc1ccccc1N1CCN(c2ccncn2)C(C)C1` (stereo not given): 63.2%; `CCC(NC1CSCCSC1)c1ccc(S(C)(=O)=O)cc1` (stereo not given): 29.4%.

As to `Cc1ccccc1CNC(=O)N1C[C@@H]2C[C@H](C(=O)N3CCCC3)[C@H](C1)O2`, the INHIBITION turned out to be -16.9%.

Regarding `O=C(CCNc1ncccn1)Nc1cc(C(F)(F)F)c[nH]c1=O`, the INHIBITION was found to be -1.7%. Turning to `CC(C)CCC(=O)NCC(=O)N1CCCCCC1c1ccco1` (stereo not given), the INHIBITION was 19.3%. Regarding `O=C(NCc1ccon1)c1c(F)cc(Br)cc1F`, the INHIBITION amounted to -7.83%. Next, `CCCn1ccnc1CN1CC[C@@H](NC(=O)c2cccnc2)[C@H](O)C1`: 12.9%; `COc1cc(CNCC(O)c2ccccc2F)cc2c1OCO2` (stereo not given): -9.37%; `Cc1ncc2c(n1)CN(C(C(N)=O)c1ccc(F)cc1)CC2` (stereo not given): 58.5%. On to `Cc1cc(C(=O)Nc2ccc(OCCN3CCN(C)CC3)cc2)[nH]n1`, for which the INHIBITION was -49.9%. Next, `Cn1ncc2c1CCCC2NCc1cccc(F)c1` (stereo not given): 4.71%. Take `COCCC1CCN(CC(C)n2cnc3ccccc32)CC1` (stereo not given): the INHIBITION amounted to -3.47%. Next, `Cc1cnc(NCC(C)(C)N2CCN(C)CC2)nc1`: 47.2%; `Cc1cccc(C(=O)N2CCN(CCOC(C)C)CC2)n1`: -49.3%. Next, `CC(=O)Nc1ccc2c(c1)C1(CCOCC1)C(=O)N2c1ccsc1`: 58.7%; `CC(=O)c1c(F)cccc1NCC(O)C1CC1` (stereo not given): 26%. Next, `CNC(=O)[C@H]1C[C@@H]2CN(C(=O)c3ccncc3)C[C@@H]2N1S(C)(=O)=O`: 20.4%.

On to `CC(C)(C)c1nc(CN(Cc2ccccc2Cl)C2CCCC2)no1`, for which the INHIBITION is listed as 9.35%. Next, `CS(=O)(=O)N1CCC(CNc2cc(Cl)ccc2C#N)CC1`: -13.9%.
